Data: PubChem BioAssay (Tox21)
Values joined by “and” are separate entries in the source; they are usually repeats but may differ in a detail not shown here. Identical values can stand only once. Inconclusive results are not listed. More than one record can exist for a structure, and the calls need not agree. Active and inactive are the calls of the source. Calls follow the shape of the full dose curve.

target: 5-hydroxytryptamine receptor 2A (Homo sapiens) (UniProt P28223); test: 5-hydroxytryptamine receptor 2A (HTR2A) small molecule agonists, cell-based qHTS assay (AID 1963587); details: HTR2A-CHO cells, calcium flux fluorescence, agonist mode; series mostly up to 76.8 µM; activation: at the top concentration; also: nearly all actives have a fitted effect of over 30% in size
Sequence (P28223 whole entry, looked up): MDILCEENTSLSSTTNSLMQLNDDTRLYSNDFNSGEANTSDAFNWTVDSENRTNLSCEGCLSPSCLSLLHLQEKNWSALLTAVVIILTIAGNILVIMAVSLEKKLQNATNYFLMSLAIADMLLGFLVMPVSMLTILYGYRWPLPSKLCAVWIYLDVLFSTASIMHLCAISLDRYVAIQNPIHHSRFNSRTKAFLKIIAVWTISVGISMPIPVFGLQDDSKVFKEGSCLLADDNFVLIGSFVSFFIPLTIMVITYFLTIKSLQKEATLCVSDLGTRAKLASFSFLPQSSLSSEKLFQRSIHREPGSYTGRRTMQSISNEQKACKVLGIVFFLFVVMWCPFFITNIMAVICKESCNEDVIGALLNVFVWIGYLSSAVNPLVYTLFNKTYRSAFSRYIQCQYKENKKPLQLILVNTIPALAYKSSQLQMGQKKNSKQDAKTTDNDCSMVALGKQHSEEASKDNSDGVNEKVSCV
Source text: National Center for Advancing Translational Sciences [NCATS]
Division of Preclinical Innovation [DPI]
U.S. Environmental Protection Agency [EPA]
National Institutes of Environmental Health Sciences [NIEHS]
National Toxicology Program [NTP]
U.S. Food and Drug Administration [FDA]
The HTR2A receptor is a subtype of the 5-HT2 receptor that belongs to the serotonin receptor family and is a G protein-coupled receptor (GPCR). The HTR2A-CHO cell line stably expressing human 5-hydroxytryptamine receptor 2A (HTR2A) can be used for screening agonists of interactions between 5-HT2 and its ligands. The HTR2A-CHO calcium flux assay is a homogeneous fluorescence-based assay for detecting the intracellular calcium level using FDSS kinetic plate reader system.
HTR2A-CHO cells were dispensed at 2000 cells/3uL/well in 1536-well black-clear bottom plates using a Multidrop Dispenser. After the assay plates were incubated at a 37 C/5% CO2 incubator for 18 h, 3 uL of Dye Loading Buffer was transferred to the assay plate by a Flying Reagent Dispenser. The assay plates were incubated at 37 C for 1h. For agonist mode, 23 nL of compounds dissolved in DMSO, positive controls or DMSO only was transferred to the assay plate by a pin tool. The fluorescence intensity in the plates was measured using FDSS 7000EX kinetic plate reader for 2 min at 1 sec intervals.
% is scaled to controls: 0 for no effect and ±100 for the full control effect; potency is read from the fitted curve at half-maximal effect.

Row | SMILES | activation | Potency
1 | OC[C@H]1O[C@@H](O[C@H]2[C@H](O)[C@@H](O)[C@H](O)O[C@@H]2CO)[C@H](O)[C@@H](O)[C@H]1O | 0.702% (inactive) | 
2 | O=C(O)CSCC(=O)NC1CCSC1=O (stereo not given) | -1.3% [at 35.6 µM] (inactive) | 
3 | C=CCCC=C | -3.07% (inactive) | 
4 | CN1C(=O)CC(C)(c2ccccc2)C1=O (stereo not given) | -8.11% [at 35.6 µM] (inactive) | 
5 | OCC(CO)(CO)CO |  | inactive
6 | COc1cc2c(Nc3ccc(Br)cc3F)ncnc2cc1OCC1CCN(C)CC1 | -1.65% [at 35.6 µM] (inactive) | 
7 | C=CC(=O)OCCN(CC)CC | -1.46% (inactive) | 
8 | Clc1ccc2c(c1)Nc1ccccc1S2 | -2.64% [at 35.6 µM] (inactive) | 
9 | CC1=CC(C)C(C=O)CC1 (stereo not given) | 2.14% (inactive) | 
10 | CCCCN(CCCC)CCCCCCN(CCCC)CCCC | 0.0637% (inactive) | 
11 | O=C1OC[C@H](Cc2cccc(O)c2)[C@H]1Cc1cccc(O)c1 | 1.46% [at 35.6 µM] (inactive) | 
12 | CC(C)(C)c1nnc(NS(=O)(=O)c2ccc(N)cc2)s1 | 1.31% [at 35.6 µM] (inactive) | 
13 | Nc1ccc(N)c(Cl)c1 |  | inactive and 21.9 µM (active)
14 | O=C(Cl)c1ccccc1[N+](=O)[O-] | -2.36% (inactive) | 
15 | CCCCC1CCC(O)CC1 (stereo not given) | -11.3% (inactive) | 
16 | O=S(=O)(O)c1ccc2cc(O)c(S(=O)(=O)O)cc2c1 | 0.0845% (inactive) | 
17 | NCc1ccccc1Sc1ccccc1CO | -0.32% [at 35.6 µM] (inactive) | 
18 | Cn1c(=O)c2[nH]c(Br)nc2n(C)c1=O | -7.05% [at 35.6 µM] (inactive) | 
19 | Nc1c2ccccc2nc2ccccc12 |  | inactive
20 | COC(=O)CCC(=O)O | 0.875% (inactive) | 

Row | SMILES | activation | Potency
21 | N#Cc1cc(NC(=O)C(=O)O)c(Cl)c(NC(=O)C(=O)O)c1 | 2.95% [at 35.6 µM] (inactive) | 
22 | Cc1cncc(C)c1 | 0.461% (inactive) | 
23 | NCCNCCO | -1.92% (inactive) | 
24 | CCOC(=O)OC(=O)OCC | -0.624% (inactive) | 
25 | CCC(C)c1ccccc1 (stereo not given) | -0.158% (inactive) | 
26 | c1ccsc1 | -5.23% (inactive) | 
27 | Oc1ccc(Cl)cc1Sc1cc(Cl)ccc1O | 2.99% [at 35.6 µM] (inactive) | 
28 | CC(C)(C)c1ccc(O)c(C(C)(C)C)c1 |  | 34.5 µM (active) and 27.5 µM (active)
29 | C/C(=N\O)[C@@H](C)NCC(C)(C)CN[C@H](C)/C(C)=N/O | 3.44% [at 35.6 µM] (inactive) | 
30 | CC1=CCC(O)(C(C)C)CC1 (stereo not given) | 3.29% (inactive) | 
31 | CC(C)(C)NC(N)=O | -0.148% (inactive) | 
32 | COc1cccc(OC)c1O | 5.72% (inactive) | 
33 | CC(C)CCOCCC(C)C | 1.77% (inactive) | 
34 | C=C1C[C@H]2[C@@H]3C=C(C)C4=CC(=O)CC[C@]4(C)[C@H]3CC[C@]2(C)[C@@]1(OC(C)=O)C(C)=O |  | inactive
35 | Cc1cc(C)c(S(=O)(=O)O)cc1N=Nc1cc(S(=O)(=O)O)c2ccccc2c1O | 2.63% (inactive) | 
36 | Cc1sccc1Br | 2.81% [at 35.6 µM] (inactive) | 
37 | Nc1cc(=O)[nH]c(N)n1 | 2.14% [at 35.6 µM] (inactive) | 
38 | O=c1[nH]cnc2c1ncn2[C@@H]1O[C@H](CO)[C@@H](O)[C@H]1O | -1.19% [at 35.6 µM] (inactive) | 
39 | O=C(O)[C@@H](O)[C@H](O)[C@H](O)[C@@H](O)C(=O)O | 1.09% [at 35.6 µM] (inactive) | 
40 | O=C1c2c(O)ccc(Nc3ccc(CCO)cc3)c2C(=O)c2c([N+](=O)[O-])ccc(O)c21 | 4.23% (inactive) | 
